The values below come from PubChem BioAssay AID1346428 (National Center for Advancing Translational Sciences (NCATS), 2018).

The campaign covered roughly 48,000 compounds. About 1,200 (2.5%) were called active. Inconclusive results (about 2%) are left out.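 The calls were made as follows: active = activation of at least 60% and not above a set upper limit (about 1 call in 100 departs from these limits); inconclusive = activation of 40% to 60%, or above that upper limit; inactive = activation under 40%.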 Only a selection was taken, and actives are over-represented in it overall.

Probable G-protein coupled receptor 32 (Homo sapiens), sequence (O75388 whole entry, looked up): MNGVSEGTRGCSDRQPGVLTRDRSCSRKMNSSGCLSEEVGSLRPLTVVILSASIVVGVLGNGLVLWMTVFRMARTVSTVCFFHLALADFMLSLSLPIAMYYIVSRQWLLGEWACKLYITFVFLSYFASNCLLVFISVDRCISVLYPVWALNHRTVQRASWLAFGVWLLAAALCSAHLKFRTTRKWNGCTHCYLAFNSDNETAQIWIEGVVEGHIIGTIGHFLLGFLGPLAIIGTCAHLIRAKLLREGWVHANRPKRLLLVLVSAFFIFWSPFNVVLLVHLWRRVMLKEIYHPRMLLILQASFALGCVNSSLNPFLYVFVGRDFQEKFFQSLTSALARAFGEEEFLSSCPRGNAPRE

The experiment deals with Probable G-protein coupled receptor 32 (Homo sapiens) (UniProt O75388). Put plainly: qHTS for Agonists of Human Resolvin D1 Receptor DRV1. Also: 0% is about no effect. The note with it: CHO-K1 GPR32 beta-arrestin PathHunter luminescence, 90 min; at 76.9 µM; active compounds read high; zero percent set by DMSO-only wells. The procedure, abridged:
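CHO-K1 cells stably expressing ProLink-tagged GPR32 and Enzyme Activator-tagged beta-arrestin were seeded at 2,500 cells/well overnight, exposed to compounds for 90 min at 37 °C, then read by beta-Gal complementation chemiluminescence after 1 h detection reagent.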
In general terms: qHTS replaces the single test concentration by a dilution series.
`COC(=O)c1ccc(NC(=O)CCc2c(C)nc3c(c(C)nn3-c3ccc(C)cc3)c2C)cc1`: the activation was -18.2% (inactive).

For `CN(CC(=O)Nc1cccc(C(F)(F)F)c1)S(=O)(=O)c1cccs1`, the activation was 67.5% (active).

As for `CCC(C)c1ccc2oc(-c3ccc(NC(=O)c4cc5ccccc5o4)cc3)nc2c1` (centres undefined), the activation is -0.177% (inactive).

With `COc1ccccc1NC(=O)Cn1cnc2ccc(S(=O)(=O)N3CCC(C)CC3)cc2c1=O`, the activation is 14.7% (inactive).

`CCOc1ccc(NC(=O)c2cnn(-c3ccccc3)c2-n2cccc2)cc1`: the activation was -6.74% (inactive).

For `Cc1oc2ccc(O)c(CN3CCCCC3)c2c1C(=O)Nc1cccc(C(F)(F)F)c1`, the activation was 106% (active).

With `CC(=O)c1ccc(N2CCN(C3C(=O)c4ccccc4N3C(C)=O)CC2)cc1` (centres undefined), the activation was -28.3% (inactive).

In the case of `CCOc1cccc(C(=O)Nc2nnc(S(=O)(=O)N(C)c3ccc(C)cc3)s2)c1`, the activation was 63.1% (active).

For `CCOC(=O)C1CCCN(CC(=O)Nc2cc(C)c3c(=O)oc4ccccc4c3n2)C1` (centres undefined), the activation is -11.1% (inactive).

With `Cc1cc(F)ccc1NC1(c2ccccc2)C(=O)c2ccccc2C1=O`, the activation is -74.1% (inactive).

In the case of `O=C(CSc1ncc(CO)n1Cc1ccc(F)cc1)NCc1ccco1`, the activation is 7.63% (inactive).

Take `CC(C)(C)OC(=O)N1CCC(c2c(C(=O)Nc3ccc4c(c3)OCO4)cnn2-c2ccccc2)CC1`: the activation is 3.59% (inactive).

`COc1ccc(OC)c(NC(=O)C2CCCN(S(=O)(=O)c3ccc4c(c3)CCCC(=O)N4)C2)c1` (centres undefined): the activation was -4.17% (inactive).

In the case of `CCN(CCCNC(=O)CSc1cc(=O)n(C)c2cc(Cl)ccc12)c1cccc(C)c1`, the activation was 3.23% (inactive).

In the case of `O=C(Nc1nc2c(s1)CCCC2)c1ccccc1F`, the activation was -7.97% (inactive).

With `Cc1cc(F)ccc1NS(=O)(=O)c1ccc(-n2cccn2)cc1`, the activation was 106% (active).

As to `Cc1ccc(OCC(=O)Nc2ccc(Cl)c(-c3nc4ccccc4[nH]3)c2)cc1C`, the activation was 70.6% (active).

With `CCN(CCCNC(=O)c1cc2cc3cc(OC)ccc3nc2s1)c1ccccc1`, the activation was -15.5% (inactive).

As for `O=C(CC1Oc2ccc(Cl)cc2NC1=O)NCc1ccccc1` (centres undefined), the activation was -14.9% (inactive).

On to `O=C(COCc1cc(-c2ccc3c(c2)OCO3)on1)N1CCN(c2cccc(Cl)c2)CC1`, for which the activation was -10.3% (inactive).

For the compound `COc1cccc(CNC(=O)Cc2csc3nc(-c4ccccc4)cn23)c1`, the activation is -4.88% (inactive).

In the case of `CSc1ccc(CCNC(=O)c2cnn(-c3ccccc3)c2-n2cccc2)cc1`, the activation was -2.99% (inactive).

As for `CCOc1cc(C2c3c(-c4ccc(Br)cc4)n[nH]c3C(=O)N2c2ccc(Cl)cc2)ccc1O` (centres undefined), the activation was 85.1% (active).

With `Cc1ccsc1CN(C(=O)c1oc2ccc(Br)cc2c1C)C1CCS(=O)(=O)C1` (centres undefined), the activation was -26.5% (inactive).

As to `CCC(=O)N1CCc2cc(S(=O)(=O)NC(C(=O)NCCc3ccc(C)cc3)C(C)C)ccc21` (centres undefined), the activation was -8.05% (inactive).

For the compound `Cc1ccc(NC(=O)C(Cc2ccccc2)NS(=O)(=O)c2ccc3c(c2)oc(=O)n3C)cc1C` (centres undefined), the activation was 4.78% (inactive).

Take `CCOc1ccc(N(CC)C(=O)c2cc3c(=O)oc4ccccc4c3s2)cc1`: the activation is 21.3% (inactive).

Turning to `CCOc1ccc(CCNC(=O)CSc2cc(=O)n(C)c3ccc(Cl)cc23)cc1OCC`, the activation was -7.71% (inactive).

As for `CCc1ccccc1NC(=O)N1CCC2(CC1)Oc1ccccc1C(=O)N2Cc1ccccc1F`, the activation is -16.7% (inactive).

`Cc1cc2nc(-c3ccc(NC(=O)c4cc5ccccc5o4)cc3)oc2cc1C`: the activation is -3.47% (inactive).

For `Cc1csc2nc(COc3ccc(NC(=O)COc4ccccc4)cc3)cc(=O)n12`, the activation is 63.9% (active).

`CCCC12CN3CC(C)(CN(C1)C3c1ccccc1Cl)C2=O` (centres undefined): the activation is -8.25% (inactive).

As for `Cc1ccc(C)c(N2CCN(CCCNC(=O)Nc3ccc(Cl)cc3)CC2)c1`, the activation is 37.2% (inactive).

For the compound `CC(C)(C)c1ccc(S(=O)(=O)N2CCN(C(=O)c3cc(-c4ccc(Br)cc4)n[nH]3)CC2)cc1`, the activation is -6.87% (inactive).

On to `Cc1cc(Nc2cccc(C(F)(F)F)c2)nc2ccc(NC(=O)c3ccc(=O)[nH]c3)cc12`, for which the activation was 112% (active).

Regarding `COc1ccc(-n2ccnc(NCCc3ccc(Cl)cc3)c2=O)cc1OC`, the activation is 105% (active).

`CCn1cc(CCC(=O)NCc2ccc(F)cc2)c2ccccc21`: the activation is -18.2% (inactive).

In the case of `CCOC(=O)c1ccc(NC(=O)C2CCN(S(=O)(=O)c3ccc4c(c3)CCCC(=O)N4)CC2)cc1`, the activation is 68.9% (active).

Turning to `CN(Cc1ccco1)S(=O)(=O)c1nnc(NC(=O)c2ccccc2)s1`, the activation was 18.1% (inactive).

For `CCOC(=O)N1CCc2c(sc3c2c(=O)n(-c2ccc(CC)cc2)c(=O)n3C)C1`, the activation was -6.72% (inactive).

Take `Cc1ccc(C)c(S(=O)(=O)n2nc(C)c(S(=O)(=O)N3CCC(C)CC3)c2C)c1`: the activation is -11.2% (inactive).

For `COCCNC(=O)c1ccc2c(c1)N(Cc1cccc(Cl)c1)C(=O)c1ccccc1S2(=O)=O`, the activation was -32.3% (inactive).

Consider `O=C(Nc1nnc(C2CC(=O)N(c3ccc(Cl)cc3)C2)s1)c1ccco1` (centres undefined), for which the activation is -14.5% (inactive).

For `CCc1cccc(CC)c1NC(=O)Cn1c(=O)c(-c2cc(C)ccc2NC(C)=O)nc2ccccc21`, the activation was -6.44% (inactive).

With `Cc1ccccc1C(=O)NCc1nc(-c2ccc(Cl)cc2)no1`, the activation was -2.46% (inactive).

Take `CC(C)CC(=O)Nc1nnc(S(=O)(=O)N(C)c2ccc(Cl)cc2)s1`: the activation was -5.88% (inactive).

As to `CCOCCCNC(=O)c1cn(CC)c2ccc(S(=O)(=O)N3CCc4ccccc4C3)cc2c1=O`, the activation is 3.07% (inactive).

For the compound `Cn1c(=O)c2c(SCC(=O)NCC3CCCO3)nc(-c3ccccc3F)nc2n(C)c1=O` (centres undefined), the activation was -4.7% (inactive).

Consider `CCOC(=O)c1c(NC(=O)COc2cc(C)ccc2C(C)C)sc(C)c1C`, for which the activation was -11% (inactive).

Take `COc1cccc(NC(=O)C2CCN(c3cc(C)nc4c(-c5ccc(Cl)cc5)c(C)nn34)CC2)c1`: the activation is -2.14% (inactive).

For `COc1ccc(-c2noc(CSc3nc4ccc(C)cc4[nH]3)n2)cc1`, the activation was 23.5% (inactive).

On to `CCCCC12CN3CC(C)(CN(C1)C3c1ccc(O)c(OC)c1)C2=O` (centres undefined), for which the activation was -20.2% (inactive).

With `Cn1c(=O)n(C)c2cc(NS(=O)(=O)c3ccc(F)cc3)ccc21`, the activation is 7.69% (inactive).

On to `CC(C)(C)c1ccc(S(=O)(=O)Nc2ccc(O)c(Sc3nc4ccccc4s3)c2)cc1`, for which the activation was 2.42% (inactive).
